These results are taken from ChEMBL document CHEMBL1961873, “Compounds: GSK PKIS; Assays: Nanosyn kinase panel” (2012).

Several values for one entry are separate records, joined by “and”; a condition that tells them apart may be missing. Equal entries are not always repeated.

The target of one test is MAP/microtubule affinity-regulating kinase 3 (Homo sapiens) (UniProt P27448). The following applies: at 1 µM.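 Note: reported values are averaged percent inhibition of MARK3.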
Chain of MAP/microtubule affinity-regulating kinase 3 (Homo sapiens) (P27448 whole entry, looked up): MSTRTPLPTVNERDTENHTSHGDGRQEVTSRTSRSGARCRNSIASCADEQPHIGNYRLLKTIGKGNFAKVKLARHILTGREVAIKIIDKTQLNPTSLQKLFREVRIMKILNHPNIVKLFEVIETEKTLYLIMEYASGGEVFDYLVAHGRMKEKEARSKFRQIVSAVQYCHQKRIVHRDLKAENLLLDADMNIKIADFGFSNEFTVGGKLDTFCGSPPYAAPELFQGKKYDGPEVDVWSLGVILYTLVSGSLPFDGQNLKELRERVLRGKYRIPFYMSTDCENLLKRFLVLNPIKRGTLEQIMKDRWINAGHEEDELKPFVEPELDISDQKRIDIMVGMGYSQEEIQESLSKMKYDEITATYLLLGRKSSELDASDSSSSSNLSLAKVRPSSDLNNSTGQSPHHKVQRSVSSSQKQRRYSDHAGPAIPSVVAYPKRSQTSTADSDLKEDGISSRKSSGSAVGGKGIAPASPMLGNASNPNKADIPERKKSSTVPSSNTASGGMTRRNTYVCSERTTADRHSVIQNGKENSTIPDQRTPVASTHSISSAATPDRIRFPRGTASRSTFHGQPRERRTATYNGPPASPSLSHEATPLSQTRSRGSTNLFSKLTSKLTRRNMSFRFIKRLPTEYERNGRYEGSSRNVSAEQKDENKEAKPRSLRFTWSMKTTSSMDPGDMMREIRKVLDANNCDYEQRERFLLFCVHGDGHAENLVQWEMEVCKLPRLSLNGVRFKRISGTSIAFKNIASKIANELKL
Consider `FC(F)(F)CNc1nccc(-c2cnn3ncccc23)n1`, for which the inhibition is -0.26%.

Consider `CCOc1ccc2c(-c3ccnc(Nc4cc(OC)cc(C(F)(F)F)c4)n3)cnn2n1`, for which the inhibition is -0.83%.

Turning to `CCS(=O)(=O)c1ccc(OC)c(Nc2ncc(-c3cccc(C(C)=O)c3)o2)c1`, the inhibition was found to be 10.1%.

Take `CS(=O)(=O)CCNCc1ccoc1-c1ccc2ncnc(Nc3ccc(OCc4ccccc4)cc3)c2c1`: the inhibition was -1.52%.

As for `NS(=O)(=O)c1cccc(N/C=C2\C(=O)Nc3ccccc32)c1`, the inhibition was 17%.

For the compound `CCn1c(-c2nonc2N)nc2cncc(C(=O)NCCNC)c21`, the inhibition came to 16.6%.

As to `CS(=O)(=O)CCNCc1ccc(-c2ccc3ncnc(Nc4ccc(OCc5cccc(C(F)(F)F)c5)cc4)c3c2)o1`, the inhibition is 3.96%.

As for `COc1cc(N2CCN(C(C)C)CC2)ccc1Nc1nc(Nc2cccc(F)c2C(=O)O)c2cc[nH]c2n1`, the inhibition was determined as 4.97%.

As to `O=C(O[C@H]1CN[C@H](C#Cc2cc3ncnc(Nc4ccc5c(cnn5Cc5ccccc5)c4)c3s2)C1)N1CCOCC1`, the inhibition was 2.28%.

On to `CS(=O)(=O)Nc1ccc(-c2cc(-c3ccccc3)cc(C(N)=O)c2N)cc1`, for which the inhibition was 0.12%.

Consider `CCS(=O)(=O)c1ccc(OC)c(Nc2ncc(-c3cccc(F)c3)o2)c1`, for which the inhibition was found to be 2.56%.

`O=C1Nc2ccccc2/C1=C1\CCc2cc(O)ccc21`: the inhibition was found to be 40.1%.

Regarding `Cc1ccc(-c2cc3c(NC(=O)C4CC4)ncnc3o2)cc1`, the inhibition is 7.2%.

For the compound `CS(=O)(=O)Nc1ccc(-c2ccc3c(NC(=O)C4CC4)n[nH]c3c2)cc1`, the inhibition is 0.81%.

Regarding `Cn1c(-c2nonc2N)nc2cnccc21`, the inhibition was 9.08%.

Consider `COc1cccc(-n2ncc3c(N/N=C/c4ccc(C(=O)NCCN(C)C)cc4)ncnc32)c1`, for which the inhibition was found to be 18.4%.

`O=C(Nc1n[nH]c2nnc(-c3cccnc3)cc12)C1CC1`: the inhibition is 1.25%.

Take `COC(=O)Nc1nc2ccc(Oc3ccc(NC(=O)Nc4cc(C(F)(F)F)ccc4F)cc3)cc2s1`: the inhibition is -0.18%.

Consider `NC(=O)c1ccc2c(-c3ccnc(NCCCO)n3)c(-c3ccc(F)cc3)nn2c1`, for which the inhibition came to 21.9%.

As for `NS(=O)(=O)c1ccc(N/N=C2\C(=O)Nc3ccc(C(=O)NCc4ccncc4)cc32)cc1`, the inhibition amounted to 34.4%.

For the compound `CNC(=O)c1ncccc1Nc1nc(Nc2cc3c(cc2OC)CCCN3C(=O)CN(C)C)nc2[nH]ccc12`, the inhibition was determined as 3.77%.

Turning to `COc1ccccc1-c1cc(/C=C2\C(=O)Nc3ncc(Br)cc32)cc(Br)c1O`, the inhibition stood at 1.27%.

On to `CN(C)CCNC(=O)Nc1ccc(N(C)c2ccnc(Nc3ccc(CS(C)(=O)=O)cc3)n2)cc1`, for which the inhibition amounted to 6.62%.

With `CS(=O)(=O)CCNCc1ccc(-c2ccc3ncnc(Nc4ccc(OCc5ccccc5)cc4)c3c2)o1`, the inhibition is -0.22%.

With `COC(=O)Nc1nc2cc(Oc3ccc(NC(=O)Nc4ccccc4)cc3)ccc2[nH]1`, the inhibition is 2.58%.

As to `O=C(O[C@H]1CN[C@H](C#Cc2cc3ncnc(Nc4ccc(OCc5cccc(F)c5)c(Cl)c4)c3s2)C1)N1CCOCC1`, the inhibition worked out at 10.1%.

For the compound `CCCNc1cccc(-n2ncc3c(N/N=C/c4ccncc4)ncnc32)c1`, the inhibition was found to be 9.23%.

For the compound `CC1=C(C(=O)Nc2ccc3[nH]nc(C)c3c2)C(c2ccc(C(F)(F)F)cc2)CC(=O)N1` (configuration not stated), the inhibition was determined as 5.26%.

For `CN1CCC(C(=O)Nc2n[nH]c3nc(-c4ccc(O)cc4)c(Br)cc23)CC1`, the inhibition is 2.99% and 3.23%.

Consider `Cc1cc(O)cc(C)c1/C=C/c1cncc(C(=O)OC(C)(C)C)c1`, for which the inhibition came to 1.89%.

`CN1CCN(Cc2ccc(-c3cc4ncnc(Nc5ccc(OCc6cccc(F)c6)c(Cl)c5)c4s3)o2)CC1`: the inhibition is 2.84% and 0.44%.

The target of a further test is T1, MAP/microtubule affinity-regulating kinase 4 (Homo sapiens) (UniProt Q96L34).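 Note: values are averaged percent inhibition of MARK4.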
T1 sequence (whole entry): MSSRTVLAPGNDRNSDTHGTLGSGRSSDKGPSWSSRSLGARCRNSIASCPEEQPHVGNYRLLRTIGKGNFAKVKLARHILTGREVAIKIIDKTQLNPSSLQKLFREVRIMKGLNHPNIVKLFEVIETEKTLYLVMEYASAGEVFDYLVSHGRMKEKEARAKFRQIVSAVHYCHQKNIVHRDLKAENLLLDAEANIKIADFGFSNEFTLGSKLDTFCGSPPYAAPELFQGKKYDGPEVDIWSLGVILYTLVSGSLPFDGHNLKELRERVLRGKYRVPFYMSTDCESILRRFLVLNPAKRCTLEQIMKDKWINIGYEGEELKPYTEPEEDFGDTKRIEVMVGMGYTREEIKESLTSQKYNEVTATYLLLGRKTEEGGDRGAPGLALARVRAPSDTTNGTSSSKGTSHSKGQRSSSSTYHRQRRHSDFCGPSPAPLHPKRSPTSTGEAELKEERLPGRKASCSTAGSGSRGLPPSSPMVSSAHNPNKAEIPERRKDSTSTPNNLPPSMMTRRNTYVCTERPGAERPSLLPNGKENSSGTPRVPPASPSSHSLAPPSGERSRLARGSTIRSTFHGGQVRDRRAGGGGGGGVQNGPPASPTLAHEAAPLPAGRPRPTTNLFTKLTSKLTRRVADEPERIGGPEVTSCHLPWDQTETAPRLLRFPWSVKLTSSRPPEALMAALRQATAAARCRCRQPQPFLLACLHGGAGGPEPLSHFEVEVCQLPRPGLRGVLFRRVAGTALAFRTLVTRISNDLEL
The following applies: at 0.1 µM.
Turning to `FC(F)(F)CNc1nccc(-c2cnn3ncccc23)n1`, the inhibition came to 1.01%.

As for `CCOc1ccc2c(-c3ccnc(Nc4cc(OC)cc(C(F)(F)F)c4)n3)cnn2n1`, the inhibition was -0.72%.

Turning to `CCS(=O)(=O)c1ccc(OC)c(Nc2ncc(-c3cccc(C(C)=O)c3)o2)c1`, the inhibition turned out to be 0.67%.

Consider `CS(=O)(=O)CCNCc1ccoc1-c1ccc2ncnc(Nc3ccc(OCc4ccccc4)cc3)c2c1`, for which the inhibition was -0.56%.

For the compound `NS(=O)(=O)c1cccc(N/C=C2\C(=O)Nc3ccccc32)c1`, the inhibition turned out to be 4.17%.

On to `CCn1c(-c2nonc2N)nc2cncc(C(=O)NCCNC)c21`, for which the inhibition is 2.2%.

In the case of `CS(=O)(=O)CCNCc1ccc(-c2ccc3ncnc(Nc4ccc(OCc5cccc(C(F)(F)F)c5)cc4)c3c2)o1`, the inhibition came to 1.47%.

Regarding `COc1cc(N2CCN(C(C)C)CC2)ccc1Nc1nc(Nc2cccc(F)c2C(=O)O)c2cc[nH]c2n1`, the inhibition is 1.88%.

With `O=C(O[C@H]1CN[C@H](C#Cc2cc3ncnc(Nc4ccc5c(cnn5Cc5ccccc5)c4)c3s2)C1)N1CCOCC1`, the inhibition was 0.43%.

In the case of `CS(=O)(=O)Nc1ccc(-c2cc(-c3ccccc3)cc(C(N)=O)c2N)cc1`, the inhibition was 0.69%.

Turning to `CCS(=O)(=O)c1ccc(OC)c(Nc2ncc(-c3cccc(F)c3)o2)c1`, the inhibition amounted to 2.11%.

Consider `O=C1Nc2ccccc2/C1=C1\CCc2cc(O)ccc21`, for which the inhibition came to 7.29%.

For the compound `Cc1ccc(-c2cc3c(NC(=O)C4CC4)ncnc3o2)cc1`, the inhibition was 1.77%.

`CS(=O)(=O)Nc1ccc(-c2ccc3c(NC(=O)C4CC4)n[nH]c3c2)cc1`: the inhibition amounted to 2.19%.

As to `Cn1c(-c2nonc2N)nc2cnccc21`, the inhibition was 1.25%.

Regarding `COc1cccc(-n2ncc3c(N/N=C/c4ccc(C(=O)NCCN(C)C)cc4)ncnc32)c1`, the inhibition amounted to 2.02%.

Take `O=C(Nc1n[nH]c2nnc(-c3cccnc3)cc12)C1CC1`: the inhibition turned out to be 0.54%.

Turning to `COC(=O)Nc1nc2ccc(Oc3ccc(NC(=O)Nc4cc(C(F)(F)F)ccc4F)cc3)cc2s1`, the inhibition was -0.51%.

On to `NC(=O)c1ccc2c(-c3ccnc(NCCCO)n3)c(-c3ccc(F)cc3)nn2c1`, for which the inhibition amounted to 1.93%.

`NS(=O)(=O)c1ccc(N/N=C2\C(=O)Nc3ccc(C(=O)NCc4ccncc4)cc32)cc1`: the inhibition worked out at 4.76%.

As for `CNC(=O)c1ncccc1Nc1nc(Nc2cc3c(cc2OC)CCCN3C(=O)CN(C)C)nc2[nH]ccc12`, the inhibition is 2.04%.

In the case of `COc1ccccc1-c1cc(/C=C2\C(=O)Nc3ncc(Br)cc32)cc(Br)c1O`, the inhibition is 2.01%.

`CN(C)CCNC(=O)Nc1ccc(N(C)c2ccnc(Nc3ccc(CS(C)(=O)=O)cc3)n2)cc1`: the inhibition was 1.9%.

`CS(=O)(=O)CCNCc1ccc(-c2ccc3ncnc(Nc4ccc(OCc5ccccc5)cc4)c3c2)o1`: the inhibition was determined as 2.33%.

With `COC(=O)Nc1nc2cc(Oc3ccc(NC(=O)Nc4ccccc4)cc3)ccc2[nH]1`, the inhibition was found to be 1.19%.

Consider `O=C(O[C@H]1CN[C@H](C#Cc2cc3ncnc(Nc4ccc(OCc5cccc(F)c5)c(Cl)c4)c3s2)C1)N1CCOCC1`, for which the inhibition turned out to be 1.79%.

As to `CCCNc1cccc(-n2ncc3c(N/N=C/c4ccncc4)ncnc32)c1`, the inhibition worked out at 0.58%.

Turning to `CC1=C(C(=O)Nc2ccc3[nH]nc(C)c3c2)C(c2ccc(C(F)(F)F)cc2)CC(=O)N1` (configuration not stated), the inhibition was -0.05%.

For `CN1CCC(C(=O)Nc2n[nH]c3nc(-c4ccc(O)cc4)c(Br)cc23)CC1`, the inhibition was 2.14% and -0.03%.

`Cc1cc(O)cc(C)c1/C=C/c1cncc(C(=O)OC(C)(C)C)c1`: the inhibition was found to be 0.38%.

As for `CN1CCN(Cc2ccc(-c3cc4ncnc(Nc5ccc(OCc6cccc(F)c6)c(Cl)c5)c4s3)o2)CC1`, the inhibition was 1.62% and 1.87%.
